# Results as given in PubChem BioAssay AID588453 (National Center for Advancing Translational Sciences (NCATS), 2011).
# Out of some 390,000 compounds screened, about 4,000 (1%) were called active. Roughly 4% stayed inconclusive and do not appear here. Calls come from the whole dose curve; as a rule, active = well fitted inhibition curve with a large enough effect; inconclusive = small, poorly fitted or top-dose-only effect; inactive = no such curve, though single readings can be large or run the other way. Shown is part of a subset that was picked to be rich in actives.
# Biological target: Thioredoxin reductase 1, cytoplasmic (Rattus norvegicus) (UniProt O89049)
# Sequence (O89049 whole entry, looked up): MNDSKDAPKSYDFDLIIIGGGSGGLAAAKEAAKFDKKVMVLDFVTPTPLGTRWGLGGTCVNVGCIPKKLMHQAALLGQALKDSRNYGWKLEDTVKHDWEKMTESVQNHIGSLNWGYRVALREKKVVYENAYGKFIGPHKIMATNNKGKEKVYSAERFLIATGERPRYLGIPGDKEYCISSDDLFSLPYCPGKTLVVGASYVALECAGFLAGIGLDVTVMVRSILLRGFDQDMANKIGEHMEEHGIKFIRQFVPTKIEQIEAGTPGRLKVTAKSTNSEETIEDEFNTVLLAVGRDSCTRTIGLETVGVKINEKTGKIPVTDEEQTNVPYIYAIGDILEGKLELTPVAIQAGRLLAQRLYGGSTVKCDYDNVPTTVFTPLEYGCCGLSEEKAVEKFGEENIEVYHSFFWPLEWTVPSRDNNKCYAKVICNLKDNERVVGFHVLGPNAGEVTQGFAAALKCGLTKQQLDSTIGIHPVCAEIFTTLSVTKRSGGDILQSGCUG
# Assay: qHTS Assay for Inhibitors of Mammalian Selenoprotein Thioredoxin Reductase 1 (TrxR1): qHTS; note: nearly all actives have a fitted effect of over 65% in size
# Conditions: recombinant rTrxR1, NADPH fluorescence consumption, selenite substrate; series mostly up to 114 µM; activity change, negative = inhibition: at the top concentration
# Procedure, shortened: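 Rat TrxR1 (90 nM in the dispensed reagent) was pre-reduced with 400 uM NADPH for 5 min at room temperature, then incubated with compound for 15 min. After 400 uM selenite was added, NADPH fluorescence (Ex 340/Em 450 nm) was followed for 8 min.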
# % is set by controls: 0 for no effect and ±100 for the full control effect; potency is the fitted concentration of half-maximal effect.
Structure (SMILES),"activity change, negative = inhibition",Potency
COc1cc(CNC(=O)c2cc3n(n2)CCCN(Cc2cccc(F)c2)C3=O)cc(OC)c1OC,10.6% [at 57.1 µM] (inactive),
Cc1ccccc1-n1nc(C)c2cc(C(=O)NC3CC3)sc21,3.32% (inactive),
COc1ccc2c(c1)CCc1c(C(=O)N3CCCC3)noc1-2,,35.5 µM (active)
CCOc1ccc(-c2cc3c(=O)n(CC(=O)NCc4ccc(OC)cc4)ccn3n2)cc1,22.5% [at 57.1 µM] (inactive),
CC1=C(C)CC2C(=O)N(c3cccc4ccccc34)C(=O)C2C1 (stereo unspecified),,14.1 µM (active)
Cc1noc2ncnc(NCc3ccccc3Cl)c12,3.77% (inactive),
CC1(C)CC(=O)c2cc(C(=O)NCc3ccccc3)c(=O)[nH]c2C1,8.76% (inactive),
CC(/C=C/c1ccco1)=N/NC(=O)C1COc2ccccc2O1 (stereo unspecified),,56.2 µM (active)
C=C1C=C(C)n2ncc(C(=O)Nc3ccccc3O)c2N1,8.78% (inactive),
CCn1c(CNc2ccc(OC)cc2)nnc1SCC(=O)c1ccc(OC)cc1,-11.4% (inactive),
Cc1ccc(C)c(NC(CC(=O)c2ccccc2)C(=O)OCC(=O)c2cccs2)c1 (stereo unspecified),,44.7 µM (active)
Cc1cccc(Cn2c(=O)n(CCC(=O)NCCc3ccc(Cl)cc3)c(=O)c3sccc32)c1,7.89% (inactive),
CCOC(=O)c1[nH]c(C)c(CCC(=O)N2CCN(c3ccccc3)CC2)c1C,16% [at 57.1 µM] (inactive),
COc1ccc(CCN2C(=O)C3CC=C(C)CC3C2=O)cc1OC (stereo unspecified),20.2% (inactive),
Cc1ccc(Cl)cc1NC(=O)CSc1nccn1C,30% [at 57.1 µM] (inactive),
COc1ccc(-c2onc(C)c2C)cc1S(=O)(=O)NCCc1ccccc1,9.73% [at 57.1 µM] (inactive),
COc1ccc(-c2cc(C(F)(F)F)nc(S(C)(=O)=O)n2)cc1OC,,17.8 µM (active)
CC1CCCN(c2cc3c(cc2F)c(=O)c(S(=O)(=O)c2cccc(Cl)c2)cn3Cc2ccccc2)C1 (stereo unspecified),20.8% (inactive),
COc1cccc(-c2n[nH]c3c2C(c2cccc(O)c2)N(C)C3=O)c1 (stereo unspecified),15.4% (inactive),
COc1cccc(NCCC(=O)c2cccc([N+](=O)[O-])c2)c1,,20 µM (active)
Cc1ccc(C2=C/C(=C\c3cccnc3)C(=O)O2)cc1,31.3% (inactive),
Cn1nnnc1SCC(=O)Nc1sccc1C(N)=O,13.4% [at 11.4 µM] (inactive),
O=C(COC(=O)c1ccccc1OCCOc1ccccc1)Nc1cccc(Br)c1,9.98% (inactive),
CCN1CCN(C(=O)C2CCN(S(=O)(=O)c3cc(Cl)ccc3Cl)CC2)CC1,18.4% [at 57.1 µM] (inactive),
COc1cccc(N(CC(=O)NCCSc2ccccn2)S(C)(=O)=O)c1,25.6% (inactive),
Oc1c(C=Nc2cccc3nsnc23)ccc2ccccc12,,39.8 µM (active)

Structure (SMILES),"activity change, negative = inhibition",Potency
Cc1ccc(SC(=O)COc2ccc(C)c(C)c2)cc1,,8.91 µM (active)
O=C(c1ccc2c(c1)OCO2)N1CCNc2ccccc2C1,-7.73% (inactive),
CCC(=O)N1CCc2cc(S(=O)(=O)NC(C(=O)NCCc3ccc(C)cc3)C(C)C)ccc21 (stereo unspecified),19% (inactive),
CCOc1ccc(OCC)c(Nc2nc3ccccc3n3nnnc23)c1,-13.6% (inactive),
Cc1ccc(-c2nn(-c3cccc(F)c3)cc2CNCCc2ccncc2)o1,-6.48% (inactive),
CC/C=C/C(=O)N1CC2(CC(c3cccc(NC(=O)CC)c3)=NO2)C[C@H]1C(N)=O (stereo partly specified),-13.2% [at 57.1 µM] (inactive),
COc1ccc(CCC(=O)NCCc2csc(-c3ccc(Cl)cc3)n2)cc1,7.28% [at 57.1 µM] (inactive),
Nc1ccccc1SC(C[N+](=O)[O-])c1ccccc1 (stereo unspecified),,7.94 µM (active)
Cc1ccc(S(=O)(=O)c2cn(Cc3ccccc3)c3cc(N4CCCC4)c(F)cc3c2=O)c(C)c1,32.3% (inactive),
CC1(C)N=C(SCc2ccccc2Cl)c2ccccc2N1,14.5% (inactive),
NC(=O)C[C@@H]1NC(=O)CNC(=O)c2cc([N+](=O)[O-])cc(I)c2NCCC(C(N)=O)NC1=O (stereo partly specified),-2.64% [at 57.1 µM] (inactive),
CCCOc1ccc(N2C(=O)CC(N(CCc3ccc(S(N)(=O)=O)cc3)C(C)=O)C2=O)cc1 (stereo unspecified),10.5% (inactive),
COc1ccc(Br)cc1C1C2C=CCC(C)C2C(=O)N1Cc1ccccc1 (stereo unspecified),,22.4 µM (active)
COc1ccccc1/C=C/C1=NC(=C\N(C)C)/C(=O)O1,9.66% [at 57.1 µM] (inactive),
O=C(CCn1nnc2ccccc21)OCC(=O)c1ccc([N+](=O)[O-])cc1,25.8% (inactive),
Cc1ccc(C)c(Cn2c(C)c(CNCc3ccc(F)cc3)c(C(=O)O)c2C)c1,20.8% (inactive),
Cc1ccccc1CN1C[C@@H]2C[C@@H](c3ccc4nsnc4c3)N3CCC[C@@]23C1=O,-29.8% (inactive),
COc1ccc(C(=O)COC(=O)CCCC(=O)Nc2cc(C(F)(F)F)ccc2Cl)cc1,-7.49% (inactive),
CCOc1ccc(N(Cc2ccccc2)C(=O)c2nc(S(C)(=O)=O)ncc2Cl)cc1,,2.24 µM (active)
Cc1ccccc1C(CC(=O)c1cccs1)C(C#N)C#N (stereo unspecified),,10 µM (active)
Cc1cccc(CS(=O)(=O)c2ncc(Cl)c(C(=O)Nc3ccc(F)cc3)n2)c1,,7.94 µM (active)
Cc1nnc(SCCCCSc2nnc(C)c(=O)[nH]2)[nH]c1=O,12.5% [at 11.4 µM] (inactive),
O=S(=O)(Nc1ccc2nc(-c3cccc(Cl)c3)oc2c1)c1ccccc1,26.9% (inactive),
Cc1cc(F)ccc1NS(=O)(=O)c1ccc(-n2cccn2)cc1,24.6% (inactive),
CC1CCN(C(=O)Cn2c(=O)n(-c3ccc(Cl)cc3)c(=O)c3c4c(sc32)CCC4)CC1,21% (inactive),
Cc1nnc(SCC(=O)NNC(=O)c2ccc(Cl)cc2)n1CC1CCCO1 (stereo unspecified),14.4% [at 57.1 µM] (inactive),

Structure (SMILES),"activity change, negative = inhibition",Potency
COc1ccc2[nH]c3c(c2c1)CCN(C(=O)CCC1CCCC1)C3c1ccc(F)cc1 (stereo unspecified),10.3% (inactive),
Cc1scc(C(=O)NNC(=S)NCC(C)C)c1C,5.78% (inactive),
CC1CN(c2cc(=O)n(Cc3ccc(F)cc3)c(=O)[nH]2)CC(C)O1 (stereo unspecified),,10 µM (active)
O=C(NC(=S)Nc1ncccn1)c1ccccc1Br,21.2% (inactive),
COc1cccc(-c2nc(S(=O)(=O)c3ccc(C)cc3)c(NCc3ccccc3)o2)c1,8.09% (inactive),
COc1cccc2sc(N(CCCN(C)C)C(=O)CCS(=O)(=O)c3ccccc3)nc12,,1.58 µM (active)
Oc1c(C(c2ccc(F)cc2)N2CCN(Cc3ccccc3)CC2)sc2nc(-c3ccco3)nn12 (stereo unspecified),4.01% [at 57.1 µM] (inactive),
O=C(NC(=S)NC1CCSC1=O)c1ccccc1F (stereo unspecified),9.7% (inactive),
CCOc1ccc(NC(=O)CCc2c(C)nn(-c3ccc(N4CCCC4)nn3)c2C)cc1,17.2% [at 57.1 µM] (inactive),
O=C(CSc1nnc(CNC(=O)c2ccccc2)n1-c1ccc(F)cc1)Nc1ccccc1F,27.2% (inactive),
Cc1c(NC(=O)Cc2ccccc2)cccc1-c1nc2cccnc2s1,22.3% (inactive),
CN(C)Cc1cn(-c2ccccc2)nc1-c1ccccc1,13.8% (inactive),
CCc1ccc(NC(=O)C2CCCN2S(=O)(=O)c2ccc3nc(-c4ccccc4)[nH]c3c2)cc1 (stereo unspecified),5.83% (inactive),
NC(=O)C1CCN(C(=O)c2ccc(F)c(S(=O)(=O)N3CCOCC3)c2)CC1,14.1% (inactive),
Cc1nnc(N2CCCC(C(=O)NCCN(C)C)C2)c2nn(-c3ccccc3)c(C)c12 (stereo unspecified),14.7% (inactive),
O=c1[nH]c2cc(Br)ccc2n2cccc12,10.7% (inactive),
Nc1nc(Sc2ncccc2[N+](=O)[O-])n[nH]1,15.9% (inactive),
CCC1CCCCN1S(=O)(=O)c1ccc(NC(=O)c2cc(=O)c3ccccc3o2)cc1 (stereo unspecified),16.9% (inactive),
CCOc1ccc(C(=O)CCN2CCOCC2)cc1,,3.16 µM (active)
COc1ccccc1CNC(=O)CS(=O)(=O)c1cccc2nsnc12,5.68% [at 57.1 µM] (inactive),
CC1CCN(C(=O)c2ccc(S(=O)(=O)Cc3cc(F)ccc3F)c([N+](=O)[O-])c2)CC1,,10 µM (active)
CCC(=O)Nc1cccc(-c2nc3cc(C)ccc3o2)c1,34.9% [at 57.1 µM] (inactive),
Cc1ccc(OCCn2c(CNc3ccccc3C)nc3ccccc32)cc1,14.2% (inactive),
Cc1cc(C)nc(S/C=C/C(=O)c2ccccc2)n1,,1 µM (active)
C(=Nc1ccc(/C=C/c2ccnc3ccccc23)cc1)c1cc2c3c(c1)CCCN3CCC2,-19.7% (inactive),
NC(=O)CC[C@@H]1NC(=O)[C@H](CO)NC(=O)c2cc([N+](=O)[O-])cc(I)c2NCC[C@@H](C(N)=O)NC1=O,,70.8 µM (active)

Structure (SMILES),"activity change, negative = inhibition",Potency
O=S(=O)(c1cc(Cl)ccc1Cl)N1CCN(Cc2ccco2)CC1,-4.98% (inactive),
O=C(Cn1ncn2nc(-c3cccs3)cc2c1=O)NCc1cccc(Br)c1,17.3% (inactive),
COc1ccc(CC(=O)NCc2nnc(SCC(=O)Nc3nccs3)n2C)cc1,9.52% (inactive),
CCc1nc2ccc(C(=O)N3CCN(c4cc(Cl)ccc4C)CC3)cc2nc1CC,9.4% [at 57.1 µM] (inactive),
O=C(/C=C/c1ccco1)NC(=S)N1CCCCC1,,28.2 µM (active)
CN(C)c1ccc(/C=N\Nc2ccc([N+](=O)[O-])cc2[N+](=O)[O-])cc1Cl,26.5% [at 0.0914 µM] (inactive),
COc1cc(Cl)c(C)cc1NC(=O)CSc1nnc(-c2ccco2)n1CC(C)C,,12.6 µM (active)
Nc1ccc(/C=C/c2ccnc3ccccc23)c([N+](=O)[O-])c1,2.67% (inactive),
Brc1ccc2c(c1)NC(c1cccnc1)=NC(c1ccccc1)=N2,25% (inactive),
CCc1cccc(NC(=O)c2cc(-c3ccccc3)n[nH]2)c1,10.9% (inactive),
CCc1cc2c(cc3c(=O)n(CC(=O)NCCc4ccc(OC)c(OC)c4)ncn32)s1,5.4% (inactive),
COc1ccc(Cn2cc(C(=O)c3ccc(C)cc3)c(=O)c3cc(OC)c(OC)cc32)cc1,21.9% (inactive),
CCCC(NC(=O)c1ccco1)c1nc2ccccc2[nH]1 (stereo unspecified),-19% (inactive),
Clc1ccccc1CSc1nncn2c1cc1occc12,16.1% (inactive),
COc1ccc(S(=O)(=O)NCC(c2ccc(N(C)C)cc2)N2CCCC2)cc1 (stereo unspecified),11.6% [at 57.1 µM] (inactive),
O=C(O)CCS(=O)(=O)c1ccc(-c2ccccc2)cc1,-6.99% (inactive),
O=C(NCc1ccc(F)cc1)c1ccc(Cn2c(SCc3ccc(F)cc3)nc3cccnc32)cc1,16.5% (inactive),
Cc1ccc(S(=O)(=O)CCC(=O)OCc2ccccc2)cc1,22.7% (inactive),
CC(C)(C)c1ccc(C(CC(=O)O)NS(=O)(=O)Cc2ccccc2)cc1 (stereo unspecified),26.7% (inactive),
CCc1ccc(NC(=O)CCCc2nnc3n(CCCOC)c(=O)c4sccc4n23)cc1,23.7% (inactive),
CC1=Nc2cc(C(=O)NCc3ccc(C)cc3)ccc2Sc2ccc(Cl)cc21,24.3% [at 57.1 µM] (inactive),
CN(C)c1ccc(/C=C/C=C/c2ccnc3ccccc23)cc1,-12.8% (inactive),
CCOC(=O)c1cnc2sccn2c1=O,22.6% (inactive),
